{"source": "PubChem BioAssay AID1851", "about": "(National Center for Advancing Translational Sciences (NCATS), 2009)", "note": "Values joined by “and” are separate entries in the source; they are usually repeats but may differ in a detail not shown here. Equal entries are not always repeated. About 2,600 (16%) of roughly 16,000 compounds were called active. Inconclusive results (about 20%) are left out. For the sample, actives were picked, then their nearest neighbours and some compounds at random. Unmarked numbers belong to inactive results. The call rests on the fitted dose curve; in most records, active means well fitted curve in the direction sought with a large enough effect; inconclusive means small, poorly fitted or top-dose-only effect, or effect the other way; inactive means no such curve, though single readings can be large or run the other way. On the % scale 0 is the no-effect control and ±100 the full control effect.", "data": [{"target": "Cytochrome P450 2D6 (Homo sapiens) (UniProt P10635)", "sequence (P10635 whole entry, looked up)": "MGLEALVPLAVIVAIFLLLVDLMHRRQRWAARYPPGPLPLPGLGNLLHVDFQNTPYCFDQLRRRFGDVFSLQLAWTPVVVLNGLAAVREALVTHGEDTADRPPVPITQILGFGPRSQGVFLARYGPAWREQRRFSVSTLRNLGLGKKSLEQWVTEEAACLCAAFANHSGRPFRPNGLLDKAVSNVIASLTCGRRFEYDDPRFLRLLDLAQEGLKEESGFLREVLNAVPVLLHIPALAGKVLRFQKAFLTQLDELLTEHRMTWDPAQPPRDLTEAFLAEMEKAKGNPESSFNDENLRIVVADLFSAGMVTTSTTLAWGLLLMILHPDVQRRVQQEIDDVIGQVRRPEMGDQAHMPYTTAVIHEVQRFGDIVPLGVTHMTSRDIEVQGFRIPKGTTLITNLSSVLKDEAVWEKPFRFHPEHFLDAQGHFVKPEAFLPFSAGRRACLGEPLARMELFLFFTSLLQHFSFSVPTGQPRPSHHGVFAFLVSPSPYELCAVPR", "experiment": "Cytochrome panel assay with activity outcomes", "settings": "recombinant CYP, pro-luciferin dealkylation, luminescence, p450-cyp2d6; series mostly up to 57.1 µM", "values": [{"smiles": "Cc1ccc(N=Nc2c(O)[nH]c(=O)[nH]c2=O)c([N+](=O)[O-])c1", "AC50": "inactive"}, {"smiles": "Nc1ccc(S(=O)(=O)c2ccc(NCN3C(=O)NC(=O)C(=O)C3=O)cc2)cc1", "activity, negative = inhibition": "4.3% [at 11.4 µM]"}, {"smiles": "CC[n+]1c(/C=C/N(C)c2ccccc2)sc2ccc(Cl)cc21", "AC50": "0.0112 µM (active)"}, {"smiles": "CC1=C(CC[C@H](C)CO)O[C@@H]2C[C@@H]3[C@H]4CC[C@H]5C[C@@H](O)CC[C@]5(C)[C@@H]4CC(=O)[C@@]3(C)[C@@H]12", "activity, negative = inhibition": "-3.67% [at 11.4 µM]"}, {"smiles": "CN(C)CS/C(N)=N/[C@H](O)C(Cl)(Cl)Cl", "activity, negative = inhibition": "-6.69% [at 11.4 µM]"}, {"smiles": "C[N+]1(C)CCO[C@](O)(c2ccc(-c3ccc([C@]4(O)C[N+](C)(C)CCO4)cc3)cc2)C1", "AC50": "inactive"}, {"smiles": "CC1=C(O)C(=O)[C@H]2O[C@@H]2C1=O", "AC50": "inactive"}, {"smiles": "C[C@H](N)[C@H](O)c1ccc(O)c(O)c1", "AC50": "inactive"}, {"smiles": "C=C1C(O)(c2ccccc2)C2CC[N+]1(C)CC2", "note": "(configuration not stated)", "AC50": "inactive"}, {"smiles": "O=C(Oc1ccccc1)N1CCC[C@@]2(CCN(C(c3ccccc3)c3ccccc3)C2)C1", "AC50": "5.01 µM (active)"}, {"smiles": "CCn1cc(C(=O)O)c(=O)c2cc3c(cc21)OCO3", "activity, negative = inhibition": "2.37% [at 25.6 µM]"}, {"smiles": "COC(=O)c1c(C)ccc2c(O)c3c(cc12)C(=O)c1c2c(cc(O)c1C3=O)[C@@]1(C)O[C@@](C)(O2)[C@@H](O)[C@H](N(C)C)[C@H]1O", "activity, negative = inhibition": "-17.5% [at 11.4 µM]"}, {"smiles": "CC1=CC(=O)C2=C(C)C[C@@H](O)[C@@H]3[C@@H](OC(=O)[C@H]3C)[C@H]12", "activity, negative = inhibition": "3.85% [at 25.6 µM]"}, {"smiles": "COc1ccccc1CC1C(=O)C2CCN1CC2", "note": "(configuration not stated)", "AC50": "11.2 µM (active)"}, {"smiles": "Cc1ccc(C(=O)C2C(=O)c3ccccc3C2=O)cc1", "AC50": "inactive"}, {"smiles": "CN1C(=O)C(=Cc2ccccc2Oc2ccc(Cl)c(F)c2)C(=O)N(C)C1=O", "AC50": "inactive"}, {"smiles": "COc1cccc(-n2c(O)c(C=NCCN3CCOCC3)c(=O)[nH]c2=O)c1", "AC50": "inactive"}, {"smiles": "Cn1c(O)c(C(c2ccccn2)c2c(O)n(C)c(=S)[nH]c2=O)c(=O)[nH]c1=S", "AC50": "inactive"}, {"smiles": "CN(C)CCC=C1c2ccccc2CCc2ccccc21", "AC50": "7.94 µM (active)"}, {"smiles": "COC(=O)NC/C=C\\c1nc(CC/C=C\\C(=O)O[C@H]2C[C@H]3CC(=O)O[C@@H](/C=C\\CC(C)C)C[C@@H]4CC[C@H](C)[C@H](C[C@@H](OC)C[C@H](C2)O3)O4)co1", "activity, negative = inhibition": "-6.57% [at 11.4 µM]"}, {"smiles": "COCCNC(=S)N1C2CCC1CC(NC(=O)NC13CC4CC(CC(C4)C1)C3)C2", "note": "(configuration not stated)", "AC50": "inactive"}, {"smiles": "Cn1cccc1CNCCc1ccccc1", "AC50": "2.51 µM (active)"}, {"smiles": "C[C@@]12CC[C@H]3[C@@H](CC[C@@H]4C[C@H](O)CC[C@]43C)[C@H]1CC[C@H]2O", "AC50": "inactive"}, {"smiles": "C[C@@H]1Cc2cc3c(cc2C(c2ccc(N)cc2)=NN1)OCO3", "AC50": "31.6 µM (active)"}, {"smiles": "CCN1C[C@]2(COC(=O)c3ccccc3N3C(=O)C[C@H](C)C3=O)CC[C@H](OC)[C@@]34[C@@H]5C[C@H]6[C@H](OC)[C@H]5[C@](O)(C[C@@H]6OC)[C@@](O)([C@@H](OC)[C@@H]23)[C@@H]14", "AC50": "inactive"}, {"smiles": "COC(=O)C1=CCCN(C)C1", "AC50": "inactive"}, {"smiles": "NC[C@@H](Cc1ccccc1)P(=O)(O)O", "activity, negative = inhibition": "-3.95% [at 11.4 µM]"}, {"smiles": "O=C(Nc1ccccc1)N1CCC2(CC1)CCN(C(=O)Oc1ccccc1)CC2", "AC50": "inactive"}, {"smiles": "C[C@]12CC[C@H]3c4ccc(O)cc4CC[C@@H]3[C@H]1CC[C@@H]2OC(=O)CCc1ccccc1", "activity, negative = inhibition": "-5.32% [at 11.4 µM]"}, {"smiles": "CC[C@@H]1[C@@H]2C[C@H]3[C@H]4N(C)c5ccccc5[C@@]45C[C@@H]([C@@H]2[C@@H]5O)N3[C@H]1O", "AC50": "3.98 µM (active)"}, {"smiles": "C=CCO[C@@H](Cn1ccnc1)c1ccc(Cl)cc1Cl", "AC50": "5.01 µM (active)"}, {"smiles": "COC(=O)[C@H]1C(=O)c2ccccc2O[C@@](C(=O)OC)(c2ccccc2)[C@@H]1c1ccccc1", "activity, negative = inhibition": "11.5% [at 11.4 µM]"}, {"smiles": "COc1ccc(CNC(=O)/C=C\\c2ccc3[nH]cc(CCN(C)C)c3c2)cc1", "AC50": "inactive"}, {"smiles": "CN1CCN(c2ccc3ccccc3n2)CC1", "AC50": "inactive"}, {"smiles": "CN1C(=O)CCS(=O)(=O)[C@@H]1c1ccc(Cl)cc1", "activity, negative = inhibition": "2.18% [at 25.6 µM]"}, {"smiles": "Cc1cccc(N2C(=O)NC(=O)/C(=C\\c3cnn(-c4ccccc4)c3)C2=O)c1", "AC50": "inactive"}, {"smiles": "O=C(O)c1nn(Cc2ccc(Cl)cc2Cl)c2ccccc12", "AC50": "inactive"}, {"smiles": "C[N+]1([O-])[C@H]2CC[C@H]1CC(OC(=O)[C@@H](CO)c1ccccc1)C2", "note": "(some centres not stated)", "activity, negative = inhibition": "17.4% [at 11.4 µM]"}, {"smiles": "CC(C)C[C@H]1C(=O)N2CCC[C@@H]2[C@@]2(O)O[C@](NC(=O)[C@@H]3C=C4c5cccc6[nH]cc(c56)C[C@@H]4N(C)C3)(C(C)C)C(=O)N12", "AC50": "inactive"}, {"smiles": "CN[C@H](Cc1ccccc1)c1cccc(OC)c1O", "AC50": "0.0398 µM (active)"}, {"smiles": "COc1ccc(C2SCC(=O)Nc3c2c(C)nn3-c2ccccc2)cc1OC", "note": "(configuration not stated)", "AC50": "inactive"}, {"smiles": "COc1ccc(C2NCc3ccc4c(c3-n3cccc32)OCO4)cc1OC", "note": "(configuration not stated)", "AC50": "0.398 µM (active)"}, {"smiles": "CCOC(C(=O)OCCCN(CC)CC)(c1ccccc1)c1ccccc1", "AC50": "2 µM (active)"}, {"smiles": "O=C1NCN(c2ccccc2)C12CCN(C[C@H]1COc3ccccc3O1)CC2", "AC50": "0.0631 µM (active)"}, {"smiles": "CN1[C@@H]2CC[C@H]1CC(O[C@@H](c1ccccc1)c1ccc(Cl)cc1)C2", "note": "(some centres not stated)", "AC50": "1.26 µM (active) and 1.58 µM (active)"}, {"smiles": "C[N+]1([O-])[C@@H]2CC[C@H]1CC(OC(=O)[C@@H](CO)c1ccccc1)C2", "note": "(some centres not stated)", "activity, negative = inhibition": "9.36% [at 25.6 µM]"}, {"smiles": "CC1=C2C(=O)[C@@H]3[C@@H](CC=C4C[C@@H](O)CC[C@@]43C)[C@H]2CC[C@@]12O[C@H]1C[C@H](C)CN[C@H]1[C@@H]2C", "activity, negative = inhibition": "9.41% [at 11.4 µM]"}, {"smiles": "O=C(O)[C@H]1C[C@@H]1[C@H](NP(=O)(c1ccccc1)c1ccccc1)c1ccccc1", "AC50": "inactive"}, {"smiles": "COc1c2c(cc3c1OCO3)CCN(C)C2", "AC50": "3.98 µM (active)"}, {"smiles": "CC(C)NC(=O)N1CCC2(CC1)CCN(C(=O)Oc1ccccc1)CC2", "AC50": "inactive"}, {"smiles": "CN(CCc1ccc(Cl)c(Cl)c1)[C@H]1CCCC[C@H]1N1CCCC1", "AC50": "0.00631 µM (active)"}, {"smiles": "C[C@@H]1OC=C2[C@@H](O)[C@H]3O[C@H]3C(=O)[C@@]23[C@H]1[C@H]1C2=C([C@@H](O)[C@H]4O[C@@H]4C2=O)[C@@H]3O[C@@H]1C", "activity, negative = inhibition": "1.81% [at 11.4 µM]"}, {"smiles": "Cc1cc2c(C(F)(F)F)cc(=O)oc2c2c1NCCC2", "AC50": "inactive"}, {"smiles": "O=P(O)(O)C(Cl)(Cl)P(=O)(O)O", "AC50": "inactive"}, {"smiles": "NC(=O)c1ccc(-c2nc(-c3ccc4c(c3)OCO4)c(-c3ccccn3)[nH]2)cc1", "AC50": "12.6 µM (active)"}, {"smiles": "O=C1C2CCN(CC2)C1(CO)CO", "AC50": "inactive"}, {"smiles": "CC1=C2[C@@H]3OC(=O)[C@@H](C)[C@@H]3CC[C@]2(C)C=CC1=O", "AC50": "inactive"}, {"smiles": "c1cc(CN2CCCCC2)cc(OCCCNc2nc3ccccc3s2)c1", "AC50": "inactive"}, {"smiles": "Cc1ccccc1-n1c(O)c(C=Nc2ccc(N(C)C)cc2)c(=O)[nH]c1=O", "AC50": "inactive"}, {"smiles": "C/C(=N\\OC(=O)NC(C)C)c1sc(-c2ccc(Cl)cc2)nc1C", "AC50": "inactive"}, {"smiles": "CC(C(=O)c1c[nH]c2ccccc12)N1CCSCC1", "note": "(configuration not stated)", "AC50": "6.31 µM (active)"}, {"smiles": "NO", "AC50": "inactive"}, {"smiles": "NC(=O)CN1CCCC1=O", "AC50": "inactive"}, {"smiles": "O=C(Oc1ccc(S(=O)(=O)F)cc1F)c1ccccc1Cl", "activity, negative = inhibition": "12.8% [at 11.4 µM]"}, {"smiles": "CC[C@H](C(=O)[C@H](C)[C@H](O)[C@H](C)CCc1ccc(C)c(O)c1C(=O)O)[C@H]1O[C@](CC)([C@@H]2CC[C@@](O)(CC)[C@H](C)O2)C[C@H]1C", "AC50": "inactive"}, {"smiles": "C=C1[C@@H]2CC[C@H]3[C@@]4(C)C[C@@H](O[C@@H]5O[C@H](CO)[C@H](OS(=O)(=O)O)[C@@H](OS(=O)(=O)O)[C@@H]5OC(=O)CC(C)C)C[C@@H](C(=O)O)[C@H]4CC[C@@]3(C2)[C@H]1O", "activity, negative = inhibition": "3.19% [at 25.6 µM]"}, {"smiles": "O=C(O)c1ccccc1-c1c2cc(Br)c(=O)cc-2oc2[c]([Hg])c(O)c(Br)cc12", "AC50": "inactive"}, {"smiles": "O[C@@H](c1cc(-c2ccccc2)nc2c1ccc1ccccc12)[C@@H]1CCCCN1", "AC50": "3.16 µM (active)"}, {"smiles": "CNC(=O)Oc1ccc2c(c1)[C@@]1(C)CCN(C)[C@@H]1N2C", "AC50": "0.251 µM (active)"}, {"smiles": "C=C[C@H]1CN2CC[C@@H]1C[C@H]2[C@@H](O)c1ccnc2ccccc12", "AC50": "3.16 µM (active) and 501 nM (active)"}, {"smiles": "c1ccc2nc(N3CCNCC3)ccc2c1", "AC50": "inactive"}, {"smiles": "Cc1ccc(N2C(=O)/C(=C/N3CCN(C(=O)c4ccco4)CC3)C(=O)NC2=S)cc1C", "AC50": "0.0282 µM (active)"}, {"smiles": "CC(C)[C@@]1(NC(=O)[C@@H]2C[C@H]3c4cccc5[nH]cc(c45)C[C@@H]3N(C)C2)O[C@]2(O)[C@H]3CCCN3C(=O)CN2C1=O", "activity, negative = inhibition": "-18.7% [at 25.6 µM]"}, {"smiles": "CC(=NCCN1CCOCC1)c1c(O)n(Cc2ccccc2)c(=O)[nH]c1=O", "AC50": "inactive"}, {"smiles": "CCCc1cc2c(n1Cc1cccc(Cl)c1)C(C)C1CN(C(=O)c3ccccc3)C(C)(C(=O)OC)C21", "note": "(configuration not stated)", "AC50": "12.6 µM (active)"}, {"smiles": "CC(C)C12CN3CC(C(C)C)(CN(C1)C3c1cccnc1)C2=O", "note": "(configuration not stated)", "AC50": "inactive"}, {"smiles": "CC(C)[C@H](CO)Nc1nc(Nc2cccc(Cl)c2)c2ncn(C(C)C)c2n1", "AC50": "inactive"}, {"smiles": "COc1cc([C@H]2c3cc4c(cc3[C@@H](O)[C@@H]3COC(=O)[C@H]23)OCO4)cc(OC)c1OC", "activity, negative = inhibition": "-7.23% [at 25.6 µM]"}, {"smiles": "O=C(C[C@H](c1ccccc1)c1c(O)c2ccccc2oc1=O)c1ccccc1", "activity, negative = inhibition": "12.6% [at 11.4 µM]"}, {"smiles": "CCCn1c(C)c(C(=O)c2ccc3ccccc3c2)c2ccccc21", "AC50": "inactive"}, {"smiles": "C[N+]1(C)CCO[C@@](O)(c2ccc(-c3ccc([C@]4(O)C[N+](C)(C)CCO4)cc3)cc2)C1", "AC50": "inactive"}, {"smiles": "CC(=O)OCC(=O)[C@@H]1CC[C@H]2[C@H]3CC[C@H]4C[C@@H](O)CC[C@]4(C)[C@@H]3C(=O)C[C@@]12C", "activity, negative = inhibition": "3.28% [at 25.6 µM]"}, {"smiles": "CN(C)C=C1C(=O)N(C2CCCCC2)C(=O)N(C2CCCCC2)C1=O", "AC50": "inactive"}, {"smiles": "N=C1c2ccccc2CN1NC(=O)c1ccc(F)cc1", "AC50": "1.26 µM (active)"}, {"smiles": "Cc1cc(OCC(=O)OC(C)C)c2c3c(c(=O)oc2c1)CCCC3", "AC50": "inactive"}, {"smiles": "NC(N)=NCCN=C(N)N", "activity, negative = inhibition": "-4.24% [at 11.4 µM]"}, {"smiles": "CC(=O)OCC1=C(C(=O)[O-])N2C(=O)[C@@H](NC(=O)CCC[C@@H](N)C(=O)[O-])[C@@H]2SC1.[Zn+2]", "AC50": "inactive"}]}]}
